# Compound activity as filed in PubChem.
# Shown are actives, neighbours in structure and some others; about 19% of the full set was active somewhere.
# TDP1 cell noCPT: qHTS for Inhibitors of human tyrosyl-DNA phosphodiesterase 1 (TDP1): qHTS in cells in absence of CPT. DT40 Tdp1-/- hTDP1 cells, no CPT, ATP luminescence, 48 h. Potency, µM (series often up to 46.2 µM), for inactives: at the highest dose activity change, negative = growth inhibition, actives largely listed as inhibitors. hit rate 15% among 420,000. AID 686978, 2013; also: potency is read from the fitted curve at half-maximal effect; nearly all actives have a fitted effect of over 55% in size
#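 Luminescent ATP content (CellTiter-Glo) served as the growth readout. Knockout chicken DT40 cells expressing human TDP1 were exposed to compounds without camptothecin for a minimum 48 hr at 37 °C.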
# HT1080-NT tox: kills 2HG-producing HT-1080-NT fibrosarcoma cells. Potency, µM (series often up to 46.1 µM), for inactives: at the highest dose activity, negative = less viability, actives largely listed as cytotoxic. HT-1080-NT fibrosarcoma viability, CellTiter-Glo ATP luminescence, 48 h. AID 686970. hit rate 1.6% among 360,000;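 also: NT is the 2HG producing partner of a matched IDH1 knockdown line; potency is read from the fitted curve at half-maximal effect; 0% = DMSO-treated cells and -100% = media-only wells without cells; nearly all actives have a fitted effect of over 55% in size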
#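 Viability by CellTiter-Glo luminescence after 48 h compound exposure at 37C of HT-1080-NT cells (750/well, RPMI, 5% FBS). % activity scaled between DMSO wells and medium-only wells, then curve-fitted and categorized by curve class.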
# HT1080 IDH1KD tx: kills HT-1080 cells with IDH1 knockdown | HT-1080 IDH1 knockdown viability, ATP luminescence, 48 h | Potency, µM (titrated, usually from 46.1 µM), inactives show at the top dose activity, negative = toxicity, actives largely listed as cytotoxic | hit rate 2% among 360,000 | AID 686971;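 also: potency is read from the fitted curve at half-maximal effect; 0% = DMSO wells and -100% = cell-free medium wells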
#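 Cytotoxicity counter-line: IDH1KD HT-1080, 48 h, CellTiter-Glo. Curves classed by r2, magnitude and activity.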
# IL-1B inflam inh: inflammasome signaling inhibition, IL-1 beta readout. THP-1 LPS/ATP IL-1B secretion, AlphaLISA, 16 h; active compounds read low. activity change, % at 57.5 µM. hit rate 4.7% among 360,000. AID 743279; in the data active = activity change below about -50%; inconclusive = mostly about -30% to -49%
#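 THP-1 cells pretreated 1 hr with compounds (up to 57.5 uM final), then stimulated with LPS (250 ng/mL final) plus ATP (1.25 mM final); secreted IL-1B measured by AlphaLISA after 16 hr, decreased signal indicating inhibition.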
# TDP1 cell CPT: growth inhibition of DT40 Tdp1-/-;hTDP1 cells with camptothecin (screen for TDP1 inhibitors); chicken DT40 Tdp1-/-;hTDP1 cells + 20 nM CPT, ATP luminescence, 48 h; Potency, µM (series often up to 46.2 µM), without a hit: at the top dose activity change, negative = growth inhibition, most hits filed as inhibitors; hit rate 12% among 420,000; also: potency is read from the fitted curve at half-maximal effect; nearly all actives have a fitted effect of over 55% in size
#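 Cell growth measured by CellTiter-Glo luminescence after a minimum 48 h, 37 C compound exposure with 20 nM CPT in Tdp1-knockout DT40 cells stably expressing hTDP1, seeded 400/well; qHTS titration format.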
# Numbers without * were called inactive; ? = inconclusive; nt = no result given. Unless noted, calls follow the shape of the dose curve; as a rule, active = well fitted curve in the direction sought with a large enough effect; inconclusive = small, poorly fitted or top-dose-only effect, or another doubt; inactive = no such curve, though single readings can be large; an effect the other way counts as inactive or inconclusive. Unless noted, % is scaled to controls: 0 for no effect and ±100 for the full control effect.
SMILES,TDP1 cell noCPT,HT1080-NT tox,HT1080 IDH1KD tx,IL-1B inflam inh,TDP1 cell CPT
CC(=O)NCCNC(=O)CCCc1nnc2n(CCC(C)C)c(=O)c3sccc3n12,-2%,nt,nt,nt,-5%
COc1ccc(CCNC(=O)c2cc(CC(C)C)on2)cc1OC,16µM*,6%,-1%,11,?
COc1ccc(NC(=O)Cc2ccc(-c3ccccc3)cc2)cn1,12µM*,9.2µM*,23µM*,37,13µM*
CCOC(=O)Cc1csc(NC(=O)CCc2ccc(S(=O)(=O)N3CCOCC3)cc2)n1,?,7%,9%,15,?
O=C(Cc1cccs1)Nc1cc(S(=O)(=O)N2CCCCC2)ccc1Cl,-18%,-2%,-6%,-5,-18%
Cc1ccc(C)c(NC(=O)Cn2nnc(C(=O)NCc3ccco3)c2N)c1,1.2µM*,?,?,13,1.3µM*
Cc1ccccc1S(=O)(=O)Cc1ccc(C(=O)N2CCN(c3ccccc3F)CC2)o1,?,-8%,-4%,13,?
Cc1cccc2c(=O)c(C(=O)NCCc3ccccc3)c[nH]c12,?,?,?,10,-17%
O=C(c1cccc(N2C(=O)C3C4C=CC(C4)C3C2=O)c1)N1CCN(c2ccccc2Cl)CC1 (stereo unspecified),21µM*,-5%,-9%,-19,?
C[C@H](CO)N1C[C@H](C)[C@@H](CN(C)S(=O)(=O)c2cccs2)Oc2c(NC(=O)Nc3ccccc3)cccc2C1=O,5%,-3%,-8%,-10,-9%
Cc1ccccc1OCC(=O)Nc1ccccc1-c1ccccc1NC(=O)COc1ccccc1C,15µM*,9%,1%,-5,?
O=C(NCc1ccccn1)c1cn(-c2ccccc2)nc1-c1ccc(Cl)cc1,26µM*,2%,-6%,0,?
CC[C@H](C)[C@@H](C(=O)NCCCCCCCCCCC(=O)N1CCN(C(=O)OC(C)(C)C)CC1)n1cc(CCCCCNC(=O)OC(C)(C)C)nn1,5.8µM*,-11%,-8%,35,4.6µM*
COc1ccc(C(=O)N2CCCC2(C)C(=O)O)cc1C(F)(F)F (stereo unspecified),-1%,2%,0%,0,-18%
O=C(CSc1ncc(CO)n1Cc1ccccc1)Nc1ccc(C(F)(F)F)cc1,23µM*,nt,nt,nt,15µM*
Cn1c(CCNC(=O)c2ccco2)nc2cc(NS(=O)(=O)c3ccc(Cl)cc3)ccc21,?,6%,0%,-8,?
O=C(NC1CC1)c1ccc(CSCc2ccccc2Cl)o1,?,?,?,5,?
O=C(Nc1nc(-c2cc3ccccc3o2)cs1)c1ccc(S(=O)(=O)N2CCCC2)cc1,2.3µM*,-21%,?,-7,16µM*
CCN(CC)CCCNC(=O)CSc1nc2nc(C)c(Cc3ccccc3C)c(C)n2n1,-25%,nt,nt,nt,-27%
OC(c1ccccc1)(c1nc(-c2cc3ccccc3o2)cs1)C(F)(F)F (stereo unspecified),16µM*,16µM*,?,0,21µM*
CCCc1nc2cc(C)c(Br)c(C)n2c1Cc1ccccc1OC,15µM*,?,-29%,20,26µM*
COC(=O)c1cnc(Nc2nc(C(N)COCc3ccccc3)cs2)nc1C(F)(F)F (stereo unspecified),15µM*,-22%,-12%,-25,?
CCN1C(=O)C2C(c3cccc(F)c3)NC(C)(C(=O)OC)C2C1=O (stereo unspecified),-8%,16%,21%,6,-11%
CCn1c(C)c(C)c2cc(C(=O)NCCN3CCCCCC3)ccc21,?,-22%,-16%,-29,?
CCC(C(=O)NC(C)(C)C)n1c(C(c2ccccc2)c2ccccc2)nc2ccccc21 (stereo unspecified),?,-21%,-14%,-3,18µM*
SMILES,TDP1 cell noCPT,HT1080-NT tox,HT1080 IDH1KD tx,IL-1B inflam inh,TDP1 cell CPT
C(=C\c1ccccn1)/c1ccccn1,-16%,?,21%,-6,4%
O=C(Cn1cc(C(=O)c2ccco2)c2ccccc21)Nc1ccccc1Cl,-21%,nt,nt,nt,-8%
O=C(c1ccc(CS(=O)c2cccc(Cl)c2)o1)N1CCOCC1 (stereo unspecified),17%,0%,2%,9,-11%
O=C(N/N=C/c1cccn1-c1ccccc1)c1ccncc1,-14%,-2%,-2%,10,-1%
CCOc1cc(-c2ccc(OC(=O)c3ccc(OC)cc3)c(OC)c2)cc(=O)c2c(C)oc(C)c12,18µM*,nt,nt,nt,15µM*
Cc1ccc(-c2nc(-c3ccccn3)no2)cc1,8.2µM*,5.2µM*,6.5µM*,0,7.3µM*
COc1ccc2nc(C)cc(Nc3ccc(C(=O)O)cc3)c2c1,-1%,6%,10%,1,10%
Cc1cccc(-n2[nH]c3c4c(ccc3c2=O)C(=O)c2ccccc2C4=O)c1,?,-2%,-2%,-27,21µM*
CCn1c(SC(C)C(=O)NCC2CCCO2)nc2scc(-c3ccccc3)c2c1=O (stereo unspecified),?,-2%,1%,-3,18µM*
Cc1ccc(OCC(=O)N/N=C/C=C/c2ccco2)cc1C,?,4%,-18%,?,?
CC1=C(C(=O)Nc2ccccc2C)C(c2ccc(C)o2)N2C(=O)CSC2=N1 (stereo unspecified),?,-10%,-16%,5,?
CN(C)Cc1ccccc1-c1nccc(N(C)C)n1,?,nt,nt,nt,-12%
CC1(CCc2ccc3c(c2)OCO3)NC(=O)c2ccccc2N1 (stereo unspecified),?,?,?,-14,23µM*
CCc1ccc(NC(=S)NC2CC3CCCC(C2)N3Cc2cccs2)cc1 (stereo unspecified),?,?,?,-90*,18µM*
NC(=O)Cn1c(=O)n(CCCCCC(=O)NCc2ccc(F)cc2)c(=O)c2sccc21,-1%,nt,nt,nt,5%
CCc1ccc(/C=C2/SC(N3CCOCC3)=NC2=O)cc1,?,11%,7%,-50*,4%
Cc1ccc(NC(=O)COC(=O)c2ccc3ncsc3c2)c(C)c1,-21%,0%,-3%,-19,12%
CC(=O)c1nn(-c2ccccc2)cc1C(=O)c1ccc(C)cc1,23µM*,-2%,-1%,0,?
Cc1ccc(N(C(=O)c2nsc(Cl)c2Cl)C(C(=O)NC2CCCC2)c2ccc(O)cc2)cc1C (stereo unspecified),?,?,-29%,-65*,?
O=C(NCc1cccnc1)c1csc([C@@H]2C[C@H](O)[C@@H](CO)O2)n1,?,18%,15%,102,-27%
CCOc1ncccc1C(=O)OCC(=O)NC1CCCCC1,11%,8%,2%,15,18%
CCOC(=O)c1cc2c(=O)n3cccc(C)c3nc2n(Cc2ccco2)c1=NC(=O)c1ccc(C)cc1,-5%,6%,7%,-4,-3%
Cc1ccc(C(C(=O)NC2CCCCC2)N(Cc2ccco2)C(=O)C2COc3ccccc3O2)o1 (stereo unspecified),?,-1%,-23%,-1,?
Cc1ccc(Nc2nc(N)c([N+](=O)[O-])c(NCc3ccco3)n2)cc1,?,-29%,?,-6,?
COc1ccc(CCNC(=O)Nc2nc(C(N)C3CCCCC3)cs2)cc1OC (stereo unspecified),?,?,?,-52*,?
COc1ccc(S(=O)(=O)Nc2ccc3c(c2)N(C(C)=O)CCC3)cc1OC,?,-1%,2%,-4,?
